Our source for the growth values is PubChem BioAssay (NCI).

Some test systems named below: DU-145 prostate; K-562 leukemia; MALME-3M melanoma; MDA-MB-231 breast; RXF 393 renal; SF-268 CNS; SF-295 CNS; SF-539 CNS; M14 melanoma; HCT-15 colon; HT29 colon; SNB-75 CNS; U251 CNS; PC-3 prostate; SK-MEL-5 melanoma; UACC-62 melanoma; LOX IMVI melanoma; SK-MEL-28 melanoma; UACC-257 melanoma; SNB-19 CNS.
Holding throughout (test): NCI-60 one-dose screen, 48 h (100 = growth as untreated, 0 = no growth, -100 = all killed)
Common to all, as to details: 10 µM unless noted

Compounds without any hit were thinned out: in the full panel of roughly 83,000, 20% have a hit.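 In brief: 96-well plates, 48 h treatment, single concentration, percent growth endpoint.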 Unmarked numbers belong to inactive results. The source made the active and inactive calls. The calls were made as follows: active = growth percent below 10; inactive = the rest.

With `O=c1cc(-c2ccccc2)[nH]c2ccccc12`, the growth is 17.6% with DU-145 prostate; 32.6% with K-562 leukemia; 50% in the assay with MALME-3M melanoma; 95.6% with MDA-MB-231 breast; 36.1% in the assay with RXF 393 renal; 50.5% with SF-268 CNS. In addition, the growth in the assay with SF-295 CNS is 16.4%; in the assay with SF-539 CNS it was 4.43% (active); in the assay with M14 melanoma, 15.9%; in the assay with HCT-15 colon it was 17.5%; with HT29 colon, 15.3%; with SNB-75 CNS, 30%. Further, the growth in the assay with U251 CNS was 27.2%; in the assay with PC-3 prostate, 27.1%; with SK-MEL-5 melanoma, 29.4%; in the assay with UACC-62 melanoma, 64.5%; in the assay with LOX IMVI melanoma, 57.7%; in the assay on SK-MEL-28 melanoma, 62.4%.

As to `Cn1c(=O)c2[nH]c(C(O)C(O)C(O)C(O)CO)nc2n(C)c1=O` (stereo unspecified), the growth is 109% in the assay on DU-145 prostate; 95.1% in the assay on K-562 leukemia; 97% in the assay with MALME-3M melanoma; 101% with MDA-MB-231 breast; 115% in the assay with RXF 393 renal; 106% in the assay with SF-268 CNS. In addition, the growth in the assay on SF-295 CNS was 103%; in the assay on UACC-257 melanoma it was 93.6%; in the assay on M14 melanoma it was 105%; in the assay with HCT-15 colon it was 106%; with HT29 colon it was 99.6%; with SNB-75 CNS, 92.6%. For the same compound, the growth was 97.3% with SNB-19 CNS; 100% in the assay with U251 CNS; 93.2% in the assay with PC-3 prostate; 104% with SK-MEL-5 melanoma; 99.7% in the assay on UACC-62 melanoma; 102% with LOX IMVI melanoma. Besides, the growth in the assay on SK-MEL-28 melanoma is 100%.

Consider `O=C(O)c1ccccc1Nc1cccc(S(F)(F)(F)(F)F)c1`, for which the growth with DU-145 prostate was 107%; with K-562 leukemia, 107%; in the assay on MALME-3M melanoma it was 101%; in the assay on MDA-MB-231 breast, 110%; with RXF 393 renal, 116%; in the assay with SF-268 CNS it was 94.2%. For the same compound, the growth in the assay on SF-295 CNS was 99.4%; in the assay on UACC-257 melanoma it was 102%; in the assay with M14 melanoma, 102%; in the assay on HCT-15 colon it was 94.7%; in the assay with HT29 colon, 84.2%; with SNB-75 CNS it was 91.3%. The growth in the assay with SNB-19 CNS was 98.7%; in the assay on U251 CNS, 85.7%; in the assay with PC-3 prostate it was 95.9%; in the assay on SK-MEL-5 melanoma, 95.6%; with UACC-62 melanoma it was 93.7%; with LOX IMVI melanoma, 92.4%. For the same compound, the growth with SK-MEL-28 melanoma was 108%.

For `COC(=S)SCN(CSC(=S)OC)c1ccc(Cl)cc1`, the growth in the assay on DU-145 prostate is 110%; with K-562 leukemia it was 90.1%; in the assay on MALME-3M melanoma, 75.1%; with MDA-MB-231 breast it was 66.1%; in the assay on RXF 393 renal, 95.3%; in the assay with SF-268 CNS it was 94.2%. Moreover, the growth was 84.8% with SF-295 CNS; 84.8% with SF-539 CNS; 77% in the assay on M14 melanoma; 86.3% with HCT-15 colon; 102% with HT29 colon; 58.9% with SNB-75 CNS. Moreover, the growth is 99.3% in the assay on PC-3 prostate; 83.6% in the assay on SK-MEL-5 melanoma; 58% with UACC-62 melanoma; 73.4% in the assay with LOX IMVI melanoma; 102% with SK-MEL-28 melanoma.

Turning to `Cc1ccc(N)cc1F`, the growth was 109% in the assay with DU-145 prostate; 99.1% in the assay with K-562 leukemia; 93.5% in the assay on MALME-3M melanoma; 82% in the assay on MDA-MB-231 breast; 104% with RXF 393 renal; 98.6% with SF-268 CNS. Moreover, the growth with SF-295 CNS is 110%; in the assay on SF-539 CNS, 100%; in the assay with M14 melanoma, 88.2%; in the assay on HCT-15 colon it was 91.7%; in the assay on HT29 colon, 110%; with SNB-75 CNS it was 101%. Further, the growth was 95.8% in the assay with U251 CNS; 108% in the assay on PC-3 prostate; 104% with SK-MEL-5 melanoma; 96% in the assay on UACC-62 melanoma; 87.8% in the assay with LOX IMVI melanoma; 117% in the assay with SK-MEL-28 melanoma.

In the case of `Cc1ccc2cnc(N)c(C#Cc3cncc(C(=O)Nc4ccc(CN5CCN(C)CC5)c(C(F)(F)F)c4)c3)c2c1`, the growth is -95.8% (active) with DU-145 prostate; -50.5% (active) in the assay with K-562 leukemia; -83.4% (active) in the assay on MALME-3M melanoma; -94.8% (active) with MDA-MB-231 breast; -93% (active) with RXF 393 renal; -69% (active) in the assay on SF-268 CNS. Also, the growth in the assay with SF-295 CNS is -87.2% (active); in the assay on SF-539 CNS, -99.2% (active); with UACC-257 melanoma it was -64.7% (active); in the assay on HCT-15 colon, -91.9% (active); with HT29 colon, -69.9% (active); in the assay with SNB-19 CNS it was -99.1% (active). The growth is -89.5% (active) with U251 CNS; -71% (active) in the assay on PC-3 prostate; -95.6% (active) with SK-MEL-5 melanoma; -85.5% (active) in the assay on UACC-62 melanoma; -92.4% (active) in the assay with LOX IMVI melanoma; -90.8% (active) in the assay on SK-MEL-28 melanoma.

On to `CCC(c1ccccc1)C(CC)c1ccc(O)c(O)c1` (stereo unspecified), for which the growth with DU-145 prostate is 100%; in the assay on K-562 leukemia, 87%; in the assay on MALME-3M melanoma, 114%; in the assay on MDA-MB-231 breast it was 109%; with RXF 393 renal, 106%; with SF-268 CNS it was 92.1%. Also, the growth is 106% in the assay on SF-295 CNS; 97.3% in the assay with UACC-257 melanoma; 96.9% with M14 melanoma; 91.2% with HCT-15 colon; 104% with HT29 colon; 86.4% with SNB-75 CNS. The growth is 116% in the assay on SNB-19 CNS; 96.6% in the assay with U251 CNS; 92.7% in the assay on PC-3 prostate; 88.3% in the assay with SK-MEL-5 melanoma; 81.5% in the assay on UACC-62 melanoma; 87.9% with LOX IMVI melanoma. Besides, the growth with SK-MEL-28 melanoma was 95.4%.

Take `Cc1cc(N/N=C/c2nc(-c3ccc(Cl)cc3)oc2C)c2cc(Cl)ccc2n1`: the growth with DU-145 prostate was 34.3%; with K-562 leukemia, -15.8% (active); in the assay with MALME-3M melanoma, -14.2% (active); with MDA-MB-231 breast, 63.8%; in the assay on RXF 393 renal, 83.3%; in the assay with SF-268 CNS, 74.8%. Besides, the growth in the assay with SF-295 CNS was 98.6%; with SF-539 CNS, 69.5%; in the assay on UACC-257 melanoma, 101%; with HCT-15 colon it was -52.6% (active); in the assay with HT29 colon it was -51.2% (active); with SNB-19 CNS, 29.3%. The growth in the assay on U251 CNS is -54.5% (active); with PC-3 prostate, 67%; in the assay on SK-MEL-5 melanoma it was 95.1%; with UACC-62 melanoma it was 29.7%; with LOX IMVI melanoma it was -66.7% (active); in the assay with SK-MEL-28 melanoma, 10.3%.

For `C/C(Cc1ccc(Cl)cc1)=C(\c1ccc(OCCN2CCCCCC2)cc1)c1ccc(OC(=O)C2CCCCC2)cc1`, the growth in the assay with DU-145 prostate is 70.4%; with K-562 leukemia, 11.4%; in the assay on MALME-3M melanoma it was 85.7%; in the assay on MDA-MB-231 breast, 85.4%; in the assay on RXF 393 renal it was 56.2%; with SF-268 CNS, 57%. Further, the growth is 89.8% with SF-295 CNS; 74.2% in the assay with SF-539 CNS; 91% in the assay on UACC-257 melanoma; 39% in the assay on HCT-15 colon; 18.4% in the assay on HT29 colon; 77.6% in the assay with SNB-19 CNS. In addition, the growth in the assay on U251 CNS was 45%; with PC-3 prostate it was 51.5%; with SK-MEL-5 melanoma, 83.5%; with UACC-62 melanoma it was 68.1%; in the assay with LOX IMVI melanoma, 65.8%; in the assay with SK-MEL-28 melanoma it was 61.2%.

Turning to `CC(=O)C1=C(O)C=C2Oc3c(C(=O)/C=C/c4ccccc4)c(O)c(C)c(O)c3[C@]2(C)C1=O`, the growth was 57% in the assay on DU-145 prostate; 24.9% in the assay on K-562 leukemia; 74.2% in the assay on MALME-3M melanoma; 61.2% in the assay on MDA-MB-231 breast; 62.9% in the assay with RXF 393 renal; 35.2% with SF-268 CNS. The growth with SF-295 CNS is 19.5%; in the assay on UACC-257 melanoma it was 44.5%; with M14 melanoma it was 36.1%; in the assay on HCT-15 colon, 25.3%; in the assay with HT29 colon, 32.6%; in the assay on SNB-75 CNS, 87.1%. Also, the growth in the assay on SNB-19 CNS is 21.6%; with U251 CNS, 7.84% (active); with PC-3 prostate it was 24.2%; in the assay on SK-MEL-5 melanoma, 10.1%; in the assay on UACC-62 melanoma, 32.9%; in the assay on LOX IMVI melanoma, 41.4%. Besides, the growth in the assay on SK-MEL-28 melanoma is 43.1%.

For the compound `C=CC[N+]1(CC)CCN=C1CCCCCCCCCCCCCCCCC` (stereo unspecified), the growth is -100% (active) in the assay with DU-145 prostate; -66.9% (active) with K-562 leukemia; -46.4% (active) in the assay on MALME-3M melanoma; -89.7% (active) with MDA-MB-231 breast; -90.3% (active) in the assay with RXF 393 renal; -83.4% (active) in the assay on SF-268 CNS. In addition, the growth with SF-295 CNS was -31.4% (active); with SF-539 CNS it was -98.2% (active); with UACC-257 melanoma, -91.3% (active); in the assay with HCT-15 colon, -88.6% (active); in the assay on HT29 colon it was -100% (active); with SNB-75 CNS, -92.1% (active). The growth with U251 CNS is -100% (active); with PC-3 prostate, -68.6% (active); in the assay with SK-MEL-5 melanoma, -100% (active); in the assay on UACC-62 melanoma it was -86.1% (active); in the assay on LOX IMVI melanoma, -96.3% (active); in the assay on SK-MEL-28 melanoma, -76.1% (active).
